Test results published in PubChem BioAssay (NCI).
Compounds without any hit were thinned out: in the full panel of roughly 83,000, 20% have a hit.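 Plates (96-well) were seeded with cells, treated with compound at one concentration, and incubated for 48 hours before percent growth was determined.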 Unmarked numbers belong to inactive results. Active and inactive are the calls of the source. The calls were made as follows: active = growth percent below 10; inactive = the rest.

system: HL-60(TB) leukemia; experiment: NCI-60 one-dose screen, 48 h (100 = growth as untreated, 0 = no growth, -100 = all killed); settings: 10 µM unless noted

| Compound | growth |
| --- | --- |
| CCOC(=O)c1c(C)nc2c(c1N)/C(=C/c1ccccn1)C(=O)N2Cc1ccccc1 | -5.96% (active) |
| C[C@]12CCc3nc(Nc4ccccc4)sc3C1=CC[C@@H]1[C@@H]2CC[C@]2(C)/C(=N/NC(N)=S)CC[C@@H]12 | 49% |
| Cc1ccc(Cl)cc1N1C(=O)CC(Sc2ccccc2N)C1=O (stereo unspecified) | 110% |
| c1ccc(Sc2ncccn2)nc1 | 100% |
| O=c1[nH]c(=S)c2c(n1CCCO)CCC2 | 95.6% |
| CC1=CCC[C@@H]2C1(C)CC[C@H](C)[C@@]2(C)CC1=CC(=O)C(SC(C)(C)C)=CC1=O (stereo partly specified) | 56.4% |
| N#Cc1c(-c2ccccc2)nc(SCc2nnc(-c3ccc(Cl)cc3)o2)[nH]c1=O | 92.2% |
| C=C1C(=O)O[C@H]2[C@H]1CC/C(COC(=O)c1ccccc1)=C\CC[C@@]1(C)O[C@@H]21 | -59.5% (active) |
| c1cncc(-c2nc3ccccc3[nH]2)c1 | 94.8% |
| COc1ccc(-c2ccc3ncc4c(c3c2)n(-c2ccc(N3CCNCC3)c(C(F)(F)F)c2)c(=O)n4C)cn1 | -65.4% (active) |
| O=C(O)COc1ccc(Cl)cc1C1CCCCC1 | 116% |
| Cc1c(C(=O)O)c(=O)n(-c2ccccc2)n1C | 109% |
| C/C(=C\CCc1ccoc1)CC/C=C(\C)CCCN1CCSCC1 | 73.9% |
| CCCCNc1cc(C(=O)O)cc(S(N)(=O)=O)c1Oc1ccccc1 | 107% |
| COc1ccc(-c2nn(-c3ccc(NC(=O)Nc4cc(C(F)(F)F)cc(C(F)(F)F)c4)cc3)cc2-c2ccncc2)cc1Cl | 4.01% (active) |
| CCCCCCC/C=C/[C@H]1O[C@]23C(=O)C[C@@]4(C[C@@H](OC5OC(CO)C(O)C(O)C5O)C[C@@H]4[C@H]2C=C1C)OC3=O (stereo partly specified) | -13.1% (active) |
| Cc1cc(C)c(-c2c(O)c(Br)c(-c3c(C)cc(C)c(Br)c3C)c(O)c2Br)c(C)c1Br | 27.3% |
| COc1cc([C@@H]2NC(=O)NC(C)=C2C(=O)Nc2nc(-c3ccc(Cl)cc3)cs2)ccc1O | 100% |
| Cn1c(C#N)ccc1-c1ccc(F)c(NC(=O)c2ccc(F)cc2)c1 | 60% |
| Cc1ccc(C(=O)c2ccc(CC(=O)N/N=C/c3ccc(O)cc3O)n2C)cc1 | 4.48% (active) |
| O=C1C(=O)/C(=C/c2ccccc2)CCCCCC/C1=C/c1ccccc1 | 46.6% |
| C[n+]1cccc(NC(=O)c2ccc3ccc4ccc(C(=O)Nc5ccc[n+](C)c5)nc4c3n2)c1 | 61.4% |
| COc1ccc(C(C)=O)cc1S(N)(=O)=O | 74.7% |
| CC(C)(C)c1nn(-c2ccccc2)c2c1C(=O)CSC(c1ccc3c(c1)OCO3)N2 (stereo unspecified) | 89.5% |
| N=C(N)c1ccc(-c2ccc(-c3ccc(Cl)cc3Cl)s2)cc1F | -49.7% (active) |
| CCOC(=O)c1cn2ncnc(Oc3ccc(NC(=O)NCCN4CCN(C)CC4)c(Cl)c3)c2c1C | 96.9% |
